Shown are actives, neighbours in structure and some others; about 12% of the full set was active somewhere.
HP1b binding inh – blocks HP1-beta chromodomain binding to methylated histone tails | AlphaScreen HP1-beta / biotin-H3K9me3 peptide binding | hit rate 0.56% among 390,000 | Potency, µM (doses to about 114 µM), for the others: at the highest dose activity change, negative = inhibition, hits mostly inhibitors | P83916; also: nearly all actives have a fitted effect of over 70% in size
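AlphaScreen: HP1-beta (50 nM) preformed 30 min with biotin-H3(1-18)K9me3 peptide (50 nM) in PBS pH 7.4, 0.01% Tween-20. Compound added for 30 min at RT, then streptavidin donor/nickel chelate acceptor beads (10 ug/mL) for 30 min.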
JMJD2A Tudor inh – inhibitors of human JMJD2A Tudor domain. hit rate 4.4% among 390,000. O75164. AlphaScreen JMJD2A-Tudor / H3K4me3 peptide binding. Potency, µM (titrated, usually from 114 µM), for the others: at the highest dose activity change, negative = inhibition, usual class: inhibitors; also: % is scaled to controls: 0 for no effect and ±100 for the full control effect; nearly all actives have a fitted effect of over 50% in size
BAZ2B inh – BAZ2B (human) inhibition; Q9UIF8; AlphaScreen BAZ2B-H3K14Ac peptide displacement; Potency, µM (top dose mostly 114 µM), for inactives: at the highest dose activity change, negative = inhibition, most hits filed as inhibitors; hit rate 4.4% among 360,000; also: % is scaled to controls: 0 for no effect and ±100 for the full control effect; nearly all actives have a fitted effect of over 60% in size
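BAZ2B 50 nM plus b-H3(5-23)K14Ac 50 nM, PBS pH 7.4/0.01% Tween-20, 30 min RT; compound added (max 110 uM), 30 min RT; streptavidin donor/Ni-chelate acceptor beads 10 ug/mL final, 20 min dark; AlphaScreen read.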
Sfp PPTase inh – blocks B. subtilis Sfp PPTase activity | Potency, µM, for the others: largest response in the series, negative = inhibition, hits mostly inhibitors | Biochemical Sfp PPTase activity, qHTS | hit rate 3.5% among 310,000 | AID 1490;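 also: the enzyme is Sfp with the accession as filed and its product quenches rhodamine fluorescence; 0% = enzyme reaction without inhibitor and -100% = no enzyme wells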
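Compounds were incubated with enzyme (final 15 nM) for 15 min at room temperature before substrate addition started the reaction. Fluorescence at 525 nm excitation, 598 nm emission was recorded immediately and after 30 minutes.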
G9a block – G9a (human) methyltransferase inhibition; G9a H3K9 monomethylation, AlphaScreen, 2 h; Potency, µM (top dose mostly 102 µM), for the others: at the highest dose activity, negative = inhibition, actives largely listed as inhibitors; hit rate 8.8% among 350,000; also: % is scaled to controls: 0 for no effect and ±100 for the full control effect; nearly all actives have a fitted effect of over 75% in size
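G9a (20 nM) preincubated 15 min RT with compounds, then 500 nM biotinylated H3K9 peptide and 20 uM SAM added; 2 h RT reaction. Monomethyl-H3K9 product detected by AlphaScreen with anti-H3K9me1 antibody, streptavidin donor and anti-rabbit IgG acceptor beads.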
L3MBTL1 inh – blocks human L3MBTL1; AID 485360; Q9Y468; hit rate 0.66% among 230,000; Potency, µM (series often up to 57.1 µM), inactives show at the top dose activity, negative = inhibition, most hits filed as inhibitors; AlphaScreen L3MBTL1–H3K9me1 peptide binding; also: % is scaled to controls: 0 for no effect and ±100 for the full control effect; nearly all actives have a fitted effect of over 60% in size
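AlphaScreen assay: L3MBTL1 (50 nM final) was preincubated 30 min at room temperature with biotinylated H3(1-15)K9me1 peptide (75 nM final), then 30 min with library compounds; streptavidin donor and nickel chelate acceptor beads (10 ug/mL final) added, 30 min dark.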
* = called active by the depositor; ? = inconclusive; · = no result given; ! = a repeat was not active; [ ] = remark or other dose. Calls follow the shape of the dose curve; as a rule, active = well fitted curve in the direction sought with a large enough effect; inconclusive = small, poorly fitted or top-dose-only effect, or another doubt; inactive = no such curve, though single readings can be large; an effect the other way counts as inactive or inconclusive. Potency is read from the fitted curve at half-maximal effect.

SMILES	HP1b binding inh	JMJD2A Tudor inh	BAZ2B inh	Sfp PPTase inh	G9a block	L3MBTL1 inh
CCOc1cc(/C=C(/NC(C)=O)C(=O)O)cc(Cl)c1OCc1cccc(Br)c1	3%[57 µM]	?	50µM*	3%	-10%[12.7 µM]	1%
O=C(Nc1cccc(S(=O)(=O)N2CCCCC2)c1)c1ccccn1	-3%	?	?	2%	5.6µM*	·
Cc1cc(N)c2cc(NC(=O)/C=C/c3ccccc3Cl)ccc2n1	-20%	63µM*	?	25µM*	25µM*	-24%
CCOc1ccccc1CNC(=O)c1nc(-c2ccc(Cl)cc2)n2c1CCCCC2	-15%	?	10µM*	·	10µM*	·
Cc1nc2ccccc2nc1N/N=C/c1ccc(O)cc1	14%	-35%	?	-12%	·	-18%
Clc1ccccc1OCCn1ccnc1	45µM*	4.5µM*	79µM*	-27%	10µM*	·
CCc1cccc(NC(=O)COC(=O)/C=C/c2cccs2)c1	36%	6%	0%	·	4%	10%
Cc1ccccc1-c1nn(-c2ccc(F)cc2F)cc1CNCCCN(C)C	0%	?	-3%	5%	·	-8%
CCCN1CCC(=NNc2ccc(S(N)(=O)=O)cc2[N+](=O)[O-])CC1	0%	-25%	-23%	6%	14µM*	-6%
O=C(NCc1nc2ccccc2[nH]1)c1cccc(S(=O)(=O)N2CCCCC2)c1	-6%	-19%	-13%	12%	?	13%
O=C(CCN1CCN(c2ccccc2)CC1)c1ccc(Cl)cc1	33%	-22%	-27%	2%	28µM*	·
Cc1ccc(C(=O)c2c(NC(=O)c3cccnc3)sc3c2CCCC3)cc1	-31%	56µM*	?	?	?	-17%
Cc1cc(N=Cc2c(O)n(-c3cccc(C(F)(F)F)c3)c(=O)c3ccccc23)no1	9%	-11%	-2%	63µM*	4%[59 µM]	-4%
CC1CCN(CC(O)CN2c3ccccc3Sc3ccccc32)CC1 (stereo unspecified)	-8%	?	?	1%	?	·
CCOc1cc(C=O)cc(N=Nc2cccc([N+](=O)[O-])c2)c1O	?	?	25µM*	9%	45µM*	-15%
CCOc1ccc(CCn2c3c(c(=O)[nH]c2=O)C(NC(=O)c2ccccc2)(C(F)(F)F)C(=O)N3)cc1OCC (stereo unspecified)	42%	-13%	-15%	·	2%[59 µM]	·
CCOC(=O)C1=C(C)N=c2s/c(=C\c3ccncc3)c(=O)n2C1c1ccc2c(c1)OCO2 (stereo unspecified)	-11%	?	?	-20%	-34%[12.7 µM]	-13%
Cc1cc(C(=O)NNc2ccc(C)c(C)c2)no1	5%	-17%	-3%	-10%	2.5µM*	-3%
CC1=CC(=O)C=C(C)C1=NOc1ccccc1[N+](=O)[O-]	5%	-28%	1%	5.6µM*	25µM*	7%
O=C(NCCc1ccc(F)cc1)c1ccc(Cl)c(S(=O)(=O)N2CCOCC2)c1	21%	-23%	?	·	18%[2.33 µM]	-10%
COC(=O)c1ccc(OCC2c3cc(OC)c(OC)cc3CCN2C(=O)Cc2ccccc2)cc1 (stereo unspecified)	1%	-35%	?	·	-5%[59 µM]	·
CCNC(=S)NNC(=O)CCn1c2ccccc2c2ccccc21	44%	-6%	-6%	26%	33%	1%
O=C(N/N=C/c1cc(Br)c(O)c(Br)c1O)c1ccc2c(c1)OCCO2	-3%	40µM*	45µM*	?	?	·
CCOC(=O)c1sc(NC(=O)c2nc(SCC)ncc2Cl)c(C(=O)OCC)c1C	46%	-14%	-2%	·	7%[59 µM]	·
COc1ccc(OC)c(NC(=O)Cn2c(=O)n(-c3ccc(Cl)cc3)c(=O)c3c(C)c(C)sc32)c1	32%	4%	2%	·	5%[59 µM]	·
SMILES	HP1b binding inh	JMJD2A Tudor inh	BAZ2B inh	Sfp PPTase inh	G9a block	L3MBTL1 inh
Cc1ccccc1C(OCCN(C)C)c1ccccc1 (stereo unspecified)	32%	28µM*!	0%	14%	40µM*!	-10%
O=C1/C(=C/c2ccccc2)SC(=S)N1N1C(=O)C2CC2C1=O (stereo unspecified)	-16%	-25%	-26%	-16%	25µM*	·
C=C1CCC(O)C/C1=C\C=C1/CCCC2(C)C1CCC2C(C)CCCC(C)C (stereo unspecified)	·	·	·	4%	·	·
Cc1ccc(NC(=O)C(=O)C2C(=O)Nc3ccccc32)cc1 (stereo unspecified)	38%	-13%	3%	14%	?	-3%
Cc1ccc(CNS(=O)(=O)c2c(C(=O)N3CCCCC3)c(C)n(C)c2C)o1	-11%	-28%	-15%[57.1 µM]	0%	18%	·
O=C(C1=C[C@H](C2CC2)C[C@H](OCc2ccc(CO)cc2)O1)N1CCOCC1	30%	-4%	-6%	4%	1%[59 µM]	3%
CC[C@@]1(c2ccccc2)C(=O)N(C(=O)OC)N1C(=O)OC	64%	-10%	-34%	-25%	28µM*	-1%
COc1ccc(N/N=C(/N=Nc2nc(C)cc(=O)[nH]2)c2ccccc2)cc1	16µM*	?	7.1µM*	5%	?	·
COc1ccc(NC(=O)CSCC(=O)Nc2ccccc2C(=O)N2CCCCC2)cc1	22%	-12%	-6%	·	0%[59 µM]	2%
C/C(CC(=O)NC1CCCCC1)=N\NC(=O)c1ccccn1	35%	?	-30%	89µM*	·	12%
CN(C)c1nc(-c2ccoc2)nc2ccccc12	·	·	·	50µM*	·	·
COc1ccc(C(=O)OCC(=O)N2CCN(C(=O)c3ccco3)CC2)cc1OC	8%	-9%	·	·	·	3%
CC(=O)OC1C2CCC1C([N+]1(C)CCCCC1)CC2 (stereo unspecified)	71µM*	25µM*	-26%	8%	32µM*	·
O=C(Nc1ccc(S(=O)(=O)N2CCCC2)cc1)C1CCN(S(=O)(=O)c2ccc(F)cc2)CC1	18%	-11%	-6%	·	9%	1%
CCOC(=O)/C=C1\CN(Cc2cc(OC)c(OC)c(OC)c2)S(=O)(=O)c2ccccc21	39%	-17%	-29%	8%	?	-2%
CNCCOc1ccccc1-c1ccccc1	-58%	3.5µM*	?	-1%	?	·
COc1ccccc1NC(=O)CC1C(=O)Nc2ccccc2N1C(=O)c1ccccc1 (stereo unspecified)	10%	-10%	-11%	13%	4%[59 µM]	·
COC(=O)C1CC1C(NC(=O)[C@H]1CCCCN1)c1ccccc1 (stereo partly specified)	·	·	·	13%	·	·

Bioassay records from PubChem.
